The source made the active and inactive calls. The rule behind the calls is not given here.
Each compound was assayed on Aerobactin synthetase IucA (Klebsiella pneumoniae, hypervirulent) (assay: biochemical IucA inhibition screen of LOPAC library by absorbance (AID 1346212;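 note: 100% = no compound wells and 0% = no enzyme wells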)). Conditions: IucA enzyme assay, absorbance (OD) readout; active compounds read low;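 tested at 8 µM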.
With CC1CN(S(=O)(=O)c2cccc3cnccc23)CCN1 (configuration not stated) the remaining activity was 102% (inactive).
For CC[C@H](C)[C@H]1O[C@]2(CC[C@@H]1C)C[C@@H]1C[C@@H](C/C=C(\C)[C@@H](O[C@H]3C[C@H](OC)[C@@H](O[C@H]4C[C@H](OC)[C@@H](O)[C@H](C)O4)[C@H](C)O3)[C@@H](C)/C=C/C=C3\CO[C@@H]4[C@H](O)C(C)=C[C@@H](C(=O)O1)[C@]34O)O2, the remaining activity was 114% (inactive).
CNCCC(Oc1ccccc1C)c1ccccc1 (configuration not stated) was tested, and the remaining activity was 102% (inactive).
O=c1onc2n1-c1cc(Br)ccc1OC2 was tested, and the remaining activity was 105% (inactive).
In the case of CC(O)C(O)[C@H]1CNc2nc(N)[nH]c(=O)c2N1 (some centres not stated), the remaining activity was 102% (inactive).
For CN1CCc2cc(Cl)c(O)cc2[C@@H](c2ccccc2)C1, the remaining activity was 102% (inactive).
In the case of C=C/C(C)=C/[C@@]1(C)SC(=O)C(C)=C1O, the remaining activity was 123% (inactive).
In the case of CC[N+](CC)(CC)CCOc1ccc(/C=C/c2ccccc2)cc1, the remaining activity was 118% (inactive).
For Brc1c(Br)c(Br)c2[nH]cnc2c1Br, the remaining activity was 110% (inactive).
With C[C@@H](CN1CCC(Cc2ccccc2)CC1)[C@@H](O)c1ccc(O)cc1 the remaining activity was 92.9% (inactive).
With COc1ccc([C@@H]2Sc3ccccc3N(CCN(C)C)C(=O)[C@@H]2OC(C)=O)cc1 the remaining activity was 109% (inactive).
For CCCNC[C@H](O)COc1ccccc1C(=O)CCc1ccccc1, the remaining activity was 91.3% (inactive).
For Cc1ccccc1N1CCN(S(=O)(=O)C[C@@]23CC[C@H](CC2NC(=O)[C@H](N)CCS(C)(=O)=O)C3(C)C)CC1 (some centres not stated), the remaining activity was 121% (inactive).
With CNCCC(Oc1ccccc1OC)c1ccccc1 (configuration not stated) the remaining activity was 104% (inactive).
For CN[C@H](CC(C)C)C(=O)N[C@H]1C(=O)N[C@@H](CC(N)=O)C(=O)N[C@H]2C(=O)N[C@H]3C(=O)N[C@H](C(=O)N[C@H](C(=O)O)c4cc(O)cc(O)c4-c4cc3ccc4O)[C@H](O)c3ccc(c(Cl)c3)Oc3cc2cc(c3O[C@@H]2O[C@H](CO)[C@@H](O)[C@H](O)[C@H]2O[C@H]2C[C@](C)(N)[C@H](O)[C@H](C)O2)Oc2ccc(cc2Cl)[C@H]1O, the remaining activity was 98.6% (inactive).
In the case of CC(C)(Sc1ccc(CCN(CCCCC2CCCCC2)C(=O)NC2CCCCC2)cc1)C(=O)O, the remaining activity was 119% (inactive).
In the case of C=CCN1CCc2c(cc(O)c(O)c2Br)[C@@H](c2ccccc2)C1, the remaining activity was 116% (inactive).
With CCNC(=O)N1CCN(CCCC(c2ccc(F)cc2)c2ccc(F)cc2)CC1 the remaining activity was 112% (inactive).
For O=C(O)CN(CCOCCOCCN(CC(=O)O)CC(=O)O)CC(=O)O, the remaining activity was 88.2% (inactive).
For NC(=O)c1ncn([C@@H]2O[C@H](CO)[C@@H](O)[C@H]2O)c1O, the remaining activity was 122% (inactive).
For CC[N+](C)(C)Cc1ccccc1Br, the remaining activity was 108% (inactive).
CC(=O)NCCc1ccc(O)c(O)c1 was tested, and the remaining activity was 116% (inactive).

From PubChem BioAssay
